# Laboratory results taken from PubChem BioAssay (NCI).
# About 79,000 compounds went through this panel and 15% of them were active in at least one assay; those are over-represented in the sample as a whole. Values without a mark were called inactive. Calls of active or inactive are those of the source. Cut-off read from the data, not from the text of the source: active = growth inhibition above about 70%; inactive = the rest.
# Key:
# [1] = NCI Yeast Anticancer Drug Screen. Data for the rad50 strain (AID 155);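 note: 0% = growth of vehicle-only cultures of the same strain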; conditions: S. cerevisiae rad50 strain growth inhibition; at 50.0 µM; hits give high values
# Procedure, shortened: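 Inhibition values express reduced yeast growth in compound-treated cultures relative to vehicle-treated controls.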
# [2] = NCI Yeast Anticancer Drug Screen. Data for the mec2-1 strain (AID 157); conditions: S. cerevisiae mec2-1 strain, at 50.0 µM, hits give high values
# Procedure, shortened: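 Mutant yeast (mec2-1) grown with compound; growth inhibition relative to vehicle control reported.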
# [3] = NCI Yeast Anticancer Drug Screen. Data for the sgs1 mgt1 strain (AID 161);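 note: 0% = growth of cultures given vehicle only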; conditions: S. cerevisiae sgs1 mgt1 strain, at 50.0 µM, hits give high values
# Procedure, shortened: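 Compounds are added to genetically altered yeast, and growth is compared with cultures given vehicle alone to give percent inhibition.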
# [4] = NCI Yeast Anticancer Drug Screen. Data for the cln2 rad14 strain (AID 165);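 note: 0% = growth equal to vehicle treated cultures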; conditions: S. cerevisiae cln2 rad14 strain, at 50.0 µM, hits give high values
# Procedure, shortened: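 Readout is yeast growth inhibition versus vehicle-treated controls, using a strain with cln2 and rad14 alterations exposed to compound.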
# [5] = NCI Yeast Anticancer Drug Screen. Data for the bub3 strain (AID 167); conditions: S. cerevisiae bub3 mutant strain, at 50.0 µM, hits give high values
# Procedure, shortened: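 Steps: expose the mutant yeast strain to compound; grow alongside vehicle-treated cultures; measure growth; express inhibition against the vehicle cultures.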
# [6] = NCI Yeast Anticancer Drug Screen. Data for the mlh1 rad18 strain (AID 175); conditions: S. cerevisiae mlh1 rad18 strain growth inhibition; at 50.0 µM; hits give high values
# Procedure, shortened: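 Genetically defined yeast (DNA repair-deficient) exposed to compounds; growth inhibition determined relative to vehicle.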
Compound,growth inhibition [1],growth inhibition [2],growth inhibition [3],growth inhibition [4],growth inhibition [5],growth inhibition [6]
COc1ccc(OC(C)C(=O)O)cc1 (stereo not given),13.2%,10.5%,3.5%,-31.5%,13.3%,6.25%
N#C/C(N)=C(\C#N)N=CNc1ccc(N)cc1,-32.8%,-31.1%,-22.2%,23%,1.4%,-10.9%
CCOC(=O)c1sc(C(=O)OCC)c2c1-c1cccc3cccc-2c13,-35.6%,13.1%,4.35%,-48%,15.1%,-9.95%
O=[N+]([O-])C(C=Nc1ccccc1)C=Nc1ccccc1 (stereo not given),6.35%,-23%,-2.85%,-2.25%,-13.4%,0.45%
C/C(=N\NC(=S)NCCCCNC(=S)N/N=C(\C)c1ccccn1)c1ccccc1,-4.15%,36.1%,14.7%,3.65%,38.4%,13.9%
O=C(O)CCCc1ccccc1[N+](=O)[O-],-16.7%,-41.8%,-6.4%,-2.35%,-18.9%,-19.8%
Cc1cc(Br)c(NC(=O)c2c(-c3c(Cl)cccc3Cl)noc2C)c(Br)c1,-3.35%,-16.3%,-8.15%,4.9%,-11.7%,4.9%
O=C(O)C(O)C(O)C(O)C(O)C(=O)O.[NH-]C1CCCCC1[NH-].[Pt+2] (stereo not given),8.15%,-3.25%,-1.55%,12.9%,8.25%,6.75%
CC(C)C1N=C(N)N=C(N)N1c1ccc(Cl)c(Cl)c1 (stereo not given),17.4%,10.1%,8%,-16.9%,5.25%,6.6%
c1ccc(CN2CCCCC2)nc1,-12.9%,-20.7%,-11.1%,10.6%,-10.2%,-10.2%
COc1cc2oc(=O)ccc2cc1[C@@H]1OC(=O)[C@@]2(C)O[C@@H]12,-0.75%,-6.3%,-1.35%,-35.7%,3.35%,-2.85%
COc1cccc(NC(=O)C(=O)C2C=CCS2(=O)=O)c1 (stereo not given),0.4%,-0.65%,-31.4%,-6.6%,-28.3%,-13%
O=c1[nH]c2nc3ccccc3c(=O)n2/c1=C/c1ccc(O)cc1,9.6%,2.3%,-12%,8.95%,7.3%,-19.8%
COC1(c2ccccc2)OC(=O)C(C)(C)c2ccccc21 (stereo not given),-5.1%,7.65%,14.2%,22.1%,13.9%,3.55%
CC(C)(C)CC(C)(C)Nc1ccc(C(N)=O)cc1,-2.35%,15.2%,-20.9%,-8.2%,7.7%,9.6%
Nc1nc2c(nnn2C2OC(CO)C(O)C2O)c(=O)[nH]1 (stereo not given),-4.6%,5.65%,-5.3%,-37.5%,-16.8%,9.45%
O=C(c1ccc(Cl)cc1)C(Br)C(C[N+](=O)[O-])c1ccccc1 (stereo not given),99.3% (active),99% (active),99.5% (active),97.2% (active),99.1% (active),99.2% (active)
CCCCN(CCCC)CCC(O)c1cc(-c2ccc(Cl)c(Cl)c2)nc2c(Cl)cc(Cl)cc12 (stereo not given),96.4% (active),95.5% (active),6.85%,97.2% (active),90.3% (active),74.8% (active)
C=C[C@@]1(C)CC2CC[C@]3(C)C(C)=CC(=O)CC3[C@]2(C)CC1O (stereo not given in full),6.9%,3.3%,22.7%,-20.3%,13%,10.4%
O=C1NC(N(Cc2ccccc2)Cc2ccccc2)=NC1(c1ccccc1)c1ccccc1,16.2%,2.85%,23.2%,7.45%,5.9%,20.6%

Compound,growth inhibition [1],growth inhibition [2],growth inhibition [3],growth inhibition [4],growth inhibition [5],growth inhibition [6]
CC1CN=C(Nc2ccc(S(N)(=O)=O)cc2)S1 (stereo not given),-21.2%,-18.6%,-58.1%,-11.4%,-2.25%,-43%
COc1ccc(C)cc1N=NC1C(=O)N(C(=O)CC(=O)Nc2ccccc2OC)N=C1c1ccccc1 (stereo not given),12.8%,-1.5%,-7.4%,6.55%,2.35%,15.3%
COc1ccc2cc(NC(=O)N/N=C\c3ccc([N+](=O)[O-])cc3)ccc2c1,27.1%,7.35%,19.2%,-8.3%,12.9%,27.4%
CCN(CC)Cc1ccccc1COC(=O)/C=C/c1ccccc1,9.8%,13.3%,11.6%,7.1%,12.9%,13.9%
CC(C)(C)c1ccc(/C=N/NC(=O)c2cccnc2)cc1,0.55%,8.45%,4.15%,14.3%,11.3%,9.45%
O=C1c2cc([N+](=O)[O-])sc2C(=O)c2ccsc21,88.6% (active),89.3% (active),91.2% (active),90.2% (active),91.1% (active),90.7% (active)
Clc1cc(Cl)c2ccc3c(Cl)cc(Cl)c4ccc1c2c43,-18.6%,-33.3%,-10.8%,7.3%,-30.8%,-20.6%
CC(C)=CCCC(C)(OC1OC(COC2OCC(O)C(O)C2O)C(O)C(O)C1O)C1CCC2(C)C1C(O)CC1C3(C)CCC(OC4OC(CO)C(O)C(O)C4OC4OC(CO)C(O)C(O)C4O)C(C)(C)C3CCC12C (stereo not given),-15.8%,-26.1%,-6.05%,6.6%,4.55%,18.4%
CCCNc1ccc2c(c1)C(O)c1ccccc1-2 (stereo not given),-4.65%,-5.1%,5.35%,2.4%,-4%,-2.95%
NCC(=O)NC1(C(=O)NCC(=O)O)CCCC1,-2.45%,-2.2%,-20.9%,-13.9%,6.5%,1.3%
CC1(C)OC(CP(=O)(c2ccccc2)c2ccccc2)C(CP(=O)(c2ccccc2)c2ccccc2)O1 (stereo not given),23.1%,13.1%,15.4%,18.2%,-2.2%,13.2%
Cc1c2c(cc3c1CCC1(C)C3CCC1C(C)/C=C/C(C)C(C)C)CC(O)CC2 (stereo not given),6.65%,11.8%,2.6%,-0.2%,-3%,20.5%
COc1ccc2nc3cc(Cl)ccc3c(NCCCNCCCNc3c4ccc(Cl)cc4nc4ccc(OC)cc34)c2c1,-10.3%,-16.5%,-9.1%,3.5%,-6%,-23.1%
CC(c1ccccc1)C(C)(C#N)c1ccccc1 (stereo not given),2.8%,23.1%,15.8%,33.5%,10.5%,40.4%
CCNc1ccc(-c2ccc(NCC)cc2)cc1,31.6%,-14%,26%,3.2%,-1.45%,36.9%
CCSc1nc(COC(=O)NC)c(COC(=O)NC)n1C,4.9%,-4.25%,8.25%,-4.15%,10.7%,3.65%
CCCCCCCCCCCOc1ccc(Cl)cc1Cl,10.4%,16.5%,8.75%,-4.05%,30.2%,12.2%
O=c1oc2ccccc2cc1-n1nnc2ccccc21,-2.65%,11.1%,18.9%,2%,16.1%,21%
O=C(O)CSCc1cc2c(O)c(c1)Cc1cc(CSCC(=O)O)cc(c1O)Cc1cc(CSCC(=O)O)cc(c1O)Cc1cc(CSCC(=O)O)cc(c1O)C2,-6.9%,-5.6%,-6.55%,14.7%,43.8%,-0.1%
CC(=O)Nc1cc2cc(Br)ccc2oc1=O,28.9%,33.4%,18.9%,40%,50.1%,36.3%
